# Test: JC-1 mitochondrial signal, unstimulated myeloma cells – cell-based, JC-1 fluorescence, RPMI8226, 24 h, 100 nL compound, profiling panel (AID 1169)
# Details: JC-1 mitochondrial potential fluorescence, higher = more signal
# Further: test concentration not given here.
row,SMILES,z-score
1,COc1ccc([Si](C)(C)[C@@H]2[C@@H](CC(=O)N3CCC[C@H]3CO)O[C@]3(C(=O)N(Cc4ccc(N5CCOC5=O)cc4)c4ccccc43)[C@H]2C)cc1,-1.07
2,CC1CC/C=C\[C@H]2OC34C=CCN(c5ccc6ccccc6c5)C(=O)[C@H]3N(C(C)CO)C(=O)[C@@H]4C2C(=O)O1 (some centres undefined),0.195
3,CCCCCCc1nc(-c2ccc(-c3ccc(Cl)c(Cl)c3)o2)cc2c1[Si](C(C)C)(C(C)C)OC2,-0.934
4,CCOC(=O)C1=CC[C@@H](c2ccccc2)N(S(=O)(=O)c2ccc(C)cc2)[C@H]1c1ccccc1I,1.14
5,COC(=O)[C@]1(Cc2ccccc2)N=C(c2ccc(OCCCO)cc2)O[C@@H]1c1ccccc1CN=[N+]=[N-],-1.12
6,CC(C)=CCCC=C(C)C(O)C1C=CC2C(=O)N(c3ccccc3)C(=O)C2N1Nc1ccc(C#N)cc1 (centres undefined),-0.483
7,CCOC(=O)C[C@H]1[C@H](OC(=O)c2ccccc2-c2ccccc2)[C@@H](NC(=O)C2CCCCC2)c2cc(OCCCO)ccc2N1C(=O)c1ccc2ccccc2n1,-0.21

# Test: JC-1 mitochondrial signal, unstimulated MM1S myeloma – cell-based, JC-1 fluorescence, 24 h, 100 nL compound, profiling panel (AID 1170)
# Details: MM1S mitochondrial potential, higher = more signal
row,SMILES,z-score
1,O=C1N(Cc2ccccc2)c2ccccc2C[C@@]12COC(c1ccc(OCCCO)cc1)=N2,-0.589
2,COc1ccc([Si](C)(C)[C@H]2[C@H](CC(=O)N3Cc4ccccc4C[C@H]3CO)O[C@@]3(C(=O)N(c4ccccc4)c4ccccc43)[C@@H]2C)cc1,-0.81
3,C=C(COC)/C(=C/C[C@@H](OC(C)=O)c1ccccc1OCCO)c1cnc2ccccc2c1,1.4
4,O=C(NCc1ccccc1)[C@@H]1c2ccccc2C(=O)N(Cc2cc(C(F)(F)F)cc(C(F)(F)F)c2)[C@H]1c1ccc(CO)cc1,-1.15
5,COCCOC(=O)N1C(=O)[C@@]2(c3cc(C#CCNC(N)=O)ccc31)[C@H](C(=O)Nc1nc3ccccc3s1)[C@H]1C(=O)O[C@H](c3ccccc3)[C@H](c3ccccc3)N1[C@@H]2c1ccccc1OCCO,-1.64
6,CC=CC(O)C1C=CC2C(=O)NC(=O)C2N1Nc1ccc(Cl)cc1Cl (centres undefined),-0.446
7,CCCCN1CC=CC23O[C@@H]4/C=C\CCCOC(=O)C4[C@H]2C(=O)N(C(CO)C(C)C)[C@@H]3C1=O (some centres undefined),-0.608
8,COc1ccc([Si](C)(C)[C@H]2[C@H](CC(=O)N3Cc4ccccc4C[C@H]3CO)O[C@@]3(C(=O)N(C)c4c(Br)cc(C)cc43)[C@@H]2C)cc1,-2.31
9,CC(C)(C)N1CC=CC23O[C@@H]4/C=C\CCCOC(=O)C4[C@H]2C(=O)N(CCCCCO)[C@@H]3C1=O (some centres undefined),-0.00811
10,C=C(CCCC)/C(=C/C[C@H](OC(=O)c1ccncc1)c1ccccc1OCCO)c1cc(C(=O)OC)ccc1OC,0.732
11,COc1ccc(C(=O)Nc2ccc(CN3C(=O)[C@@]4(O[C@@H](CCn5cc(CCO)nn5)[C@H]([Si](C)(C)c5ccc(OC)cc5)[C@H]4C)c4ccccc43)cc2)cc1,-2.22
12,C#CCN1[C@@H](Cc2ccccc2)C(=O)O[C@H](Cc2ccccc2)[C@@H]1/C=C/C1CC1,0.4
13,O=C1C=C(c2ccccc2)C(=O)C2=C1CC([C@H]1Oc3ccccc3S(=O)(=O)N3CCC[C@@H]13)=CC2,-2.67
14,COC(=O)[C@@]1(Cc2ccccc2)[C@H]2c3cc(C(=O)N4CCCC4)n(Cc4ccc(OC)c(OC)c4)c3C[C@H]2CN1C(=O)c1ccccc1,-0.52
15,O=C1c2ccccc2[C@@]2(Cc3ccccc3N(Cc3ccccc3)C2=O)[C@H](c2ccc(CO)cc2)N1Cc1ccccc1Cl,-0.316
16,C=C(CCCC)C(=O)CC[C@@H](OC(=O)c1ccccc1-c1ccccc1C(=O)O)c1ccccc1OCCO,-0.203
17,COC(=O)C1(Cc2ccccc2)C=C2C(=C(C)C(=O)C2C)CN1 (centres undefined),-0.762
18,CC[C@@H]1C=C(C(=O)O)[C@H](c2ccc(OC)cc2)N1S(=O)(=O)c1ccc(C)cc1,-0.273
19,COc1ccc([Si](C)(C)[C@@H]2[C@@H](CC(=O)N(CCO)Cc3ccccc3)O[C@]3(C(=O)N(Cc4ccc(I)cc4)c4ccccc43)[C@H]2C)cc1,-0.732
20,COc1ccc([Si](C)(C)[C@@H]2[C@@H](CC(=O)N3CCC[C@H]3CO)O[C@]3(C(=O)N(Cc4cccc(N5CCCCC5=O)c4)c4ccccc43)[C@H]2C)cc1,-1.47
21,CCOC(=O)C[C@H]1[C@H](OC(=O)Cc2ccc3c(c2)OCO3)[C@@H](NC(=O)c2ccc3ccccc3n2)c2cc(OCCCO)ccc2N1C(=O)Cc1ccc(OC)cc1,-0.882
22,O=C1[C@H]2C=C(I)[C@H](C[C@@H]2OCCCCCCO)[C@@]12CO2,-0.571

# — PubChem BioAssay
